# From PubChem BioAssay (NCI)
# Compounds without any hit were thinned out: in the full panel of roughly 83,000, 20% have a hit.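 Cell lines were cultured in 96-well plates, exposed to a single compound concentration, and assessed for percent growth 48 hours later.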 A number with no mark means an inactive call. The source made the active and inactive calls. How the source made its calls: active means growth percent below 10; inactive means the rest.
# What was measured:
# Assay in all cases: NCI-60 one-dose screen, 48 h (100 = growth as untreated, 0 = no growth, -100 = all killed)
# Conditions in all cases: 10 µM unless noted
# [1] = tested on: DU-145 prostate
# [2] = tested on: K-562 leukemia
# [3] = tested on: MALME-3M melanoma
# [4] = tested on: MDA-MB-231 breast
# [5] = tested on: RXF 393 renal
# [6] = tested on: SF-268 CNS
# [7] = tested on: SF-295 CNS
# [8] = tested on: UACC-257 melanoma
# [9] = tested on: M14 melanoma
# [10] = tested on: SF-539 CNS
SMILES,growth [1],growth [2],growth [3],growth [4],growth [5],growth [6],growth [7],growth [8],growth [9],growth [10] [%]
CC(=O)C1=C(O)C=C2Oc3c(C(=O)/C=C/c4cc(C(F)(F)F)cc(C(F)(F)F)c4)c(O)c(C)c(O)c3[C@]2(C)C1=O,-71.4% (active),-20.7% (active),-65.6% (active),-38.8% (active),-48.6% (active),-18.1% (active),-17.4% (active),-51.4% (active),-59.1% (active),
Cn1cc(-c2nc(-c3c[nH]c4ccccc34)cs2)c2cccnc21,31.6%,18%,54.7%,30.6%,27.9%,52.4%,11.5%,61.5%,19.6%,
Oc1c(Cl)cc(Cl)cc1CNc1nccnn1,101%,125%,93.9%,104%,108%,96.6%,101%,105%,91.9%,
O=C(COCc1c(-c2ccccc2)no[n+]1[O-])Nc1ccc(C(=O)/C=C/c2ccc3c(c2)OCO3)cc1,116%,92.4%,123%,101%,95.9%,97.9%,103%,93.3%,109%,
C=C1CC[C@@H]2[C@](C)(COC(C)=O)[C@H](OC(C)=O)CC[C@@]2(C)[C@@H]1CC(Nc1ccc(S(=O)(=O)Nc2nc(C)cc(C)n2)cc1)C1=CCOC1=O (stereo partly specified),82.3%,19.1%,96.3%,107%,85.1%,93.3%,97%,67.9%,63.8%,
COc1ccc(N(Cc2cc(OC)c(OC)c(OC)c2)C2OC(=O)c3ccccc32)cc1 (stereo unspecified),25.5%,17.7%,31.3%,41.1%,-31.7% (active),44%,16.3%,70.8%,25.7%,
COC(/C=C/c1ccc([N+](=O)[O-])cc1)OC,119%,105%,109%,91.2%,87.5%,106%,106%,90.8%,77.2%,
COc1cnc2c(c1)C(=O)c1c-2n(CCCN2CCCC2)c(=O)c2cc([N+](=O)[O-])ccc12,3.15% (active),-12.1% (active),-20.2% (active),-49.1% (active),-88.7% (active),17.1%,-6.13% (active),-8.07% (active),0.878% (active),
N=c1c2ccccc2nc2n1CCCCC2,118%,121%,107%,110%,110%,106%,109%,110%,108%,
C=C1CCC2C3(C)COC(c4ccc(OC)cc4Br)OC3CCC2(C)C1/C=C/C1=CCOC1=O (stereo unspecified),86.6%,31.1%,93.9%,78.7%,90%,89%,60.6%,58.3%,87.3%,
Cc1ccn2c(-c3csc(Nc4cccc(O)c4)n3)c(C)nc2c1,17.7%,2.56% (active),65.4%,-1.81% (active),0.213% (active),39.5%,16.3%,77.2%,16%,
COc1cc(C2C(C(=O)c3cccs3)=C(O)C(=O)N2CCN2CCOCC2)cc(OC)c1OC (stereo unspecified),106%,116%,107%,111%,100%,97.9%,100%,108%,99.6%,
COc1ccc(CN2C(=O)/C(=C\c3cc(OC)c(OC)c(OC)c3)c3cc(OC)ccc32)cc1,7.67% (active),1.94% (active),36.4%,11.1%,-53% (active),7.98% (active),39.7%,25.7%,-28% (active),
COc1ccc(C2CC(=O)Nc3c2c(C)nn3-c2nc3ccccc3[nH]2)cc1 (stereo unspecified),89.1%,-33.9% (active),28.8%,109%,101%,47.9%,85.9%,111%,84.5%,
CCOC(=O)C12CCCC1=CC(=O)CC2 (stereo unspecified),116%,89%,108%,111%,113%,103%,115%,94.4%,112%,
O=C1C[C@H](N2C(=O)c3ccccc3S2(=O)=O)C2CO[C@@H]1O2,87.8%,55.6%,97.2%,110%,86.8%,102%,93.7%,84.3%,84.2%,
CS(CCCCN=C=S)=NC(=O)c1c(F)c(F)c(F)c(F)c1F (stereo unspecified),41.4%,22.5%,44.8%,67.9%,41.9%,86.8%,102%,61.5%,62.8%,
Nc1ccc2c(c1)C(=O)NC2=O,110%,100%,90.5%,101%,115%,92.5%,101%,98.6%,99.4%,
Cc1[nH]n(-c2ccccc2)c2nc3nncc3c(-c3ccc(Cl)cc3)c12,103%,95.8%,132%,106%,107%,98.9%,105%,101%,114%,
CCOC(=O)c1c2c(n3ccc(NC(=O)CCN4CCOCC4)cc13)C(=O)c1ncccc1C2=O,45.8%,19.8%,42.6%,26%,63%,39%,49.3%,32%,24.6%,
Cc1ccc(Nc2nc(N)nc(Nc3ccc4ccccc4c3)n2)cc1,58.5%,20.2%,83.9%,47.9%,27.3%,46.3%,53.3%,54.3%,44%,
CCCCNC(=O)NS(=O)(=O)c1ccc(N2N=C(c3cc(C)ccc3C)CC2c2cc(OC)c(OC)c(OC)c2)cc1 (stereo unspecified),88.9%,36.1%,25.3%,79.4%,44.7%,66%,8.51% (active),59.3%,8.53% (active),
CCC(c1ccccc1)C(CC)c1ccc(O)c(O)c1 (stereo unspecified),100%,87%,114%,109%,106%,92.1%,106%,97.3%,96.9%,
C[C@]12C[C@@H](c3ccoc3)OC(=O)[C@@H]1CC[C@]1(C)[C@@H]2CC[C@@H](O)[C@]1(C)O,73%,39.8%,81.6%,74.6%,102%,106%,51.7%,83%,82.4%,
COc1ccc(C(=O)/C=C/c2c[n+](=O)c3ccc(F)cc3n2[O-])cc1,110%,102%,90.9%,106%,129%,96.8%,102%,106%,101%,
COc1ccccc1-c1ccc2c(N)c(C(=O)c3ccc4c(c3)OCO4)sc2n1,90.5%,14.4%,48.2%,51.8%,75.3%,84.3%,63.9%,81.4%,46.6%,
O=c1c2cccc3c(Nc4c(F)cccc4F)ccc(c32)c2nc3ccccc3n12,104%,84.9%,93.8%,82.1%,116%,97.8%,,,100%,100
CSc1ccc(N=C=C(c2ccccc2)c2ccccc2)cc1,109%,60.4%,105%,84.7%,105%,95.8%,96.1%,93.3%,80.4%,
